Format in all cases: functional
For assay [1], the system named is Plasmodium falciparum. The assay is described as follows: GSK_TCMDC: Inhibition of Plasmodium falciparum 3D7 in whole red blood cells, using parasite LDH activity as an index of growth. Test compounds present at 2uM.
Assay [2] concerns Plasmodium falciparum. The assay is described as follows: GSK_TCMDC: Inhibition of Plasmodium falciparum Dd2 in whole red blood cells, using parasite LDH activity as an index of growth. Test compounds present at 2uM.
In assay [3] the test system is HepG2. The assay is described as follows: GSK_TCMDC: Percent inhibition of human HepG2 cell line. Test compounds present at 10uM.

`COc1ccc2nccc([C@@H](O)CN3CCC(NCc4ccc5c(c4)oc(=S)n5C)CC3)c2c1.O=C(O)/C=C/C(=O)O`: the Inhibition in assay [1] turned out to be 100%; in assay [2], 68%; in assay [3], 14%.

With `CCc1cn2c3c(cc(C(=O)N[C@@H](Cc4ccccc4)[C@H](O)CNC(C)(C)c4cccc(OC)c4)cc13)N(C)S(=O)(=O)C2.O=CO`, the Inhibition in assay [1] turned out to be 98%; in assay [2] it was 99%; in assay [3], 27%.

With `CS(=O)(=O)c1ccc(CCNCc2ccc(-c3ccc(CN(C(=O)c4ccc(Cl)nc4)C4CCN(Cc5ccccc5)CC4)cc3)nc2)cc1.O=C(O)C(F)(F)F`, the Inhibition is reported as 93% in assay [1], 70% in assay [2] and 24% in assay [3].

Turning to `O=C(NCC1CCN(Cc2cccc(C(F)(F)F)c2)C1)c1cc(-c2cccc(Cl)c2)cs1.O=C(O)C(F)(F)F` (stereo not given), the figures for the Inhibition in assay [1], in assay [2] and in assay [3] were 93%, 14% and 15%, respectively.

`Br.CC1(C)NC(N)=NC(=N)N1OCCOc1ccc2ccccc2c1`: the results for the Inhibition in assay [1], in assay [2] and in assay [3] were 93%, 96% and 70%, respectively.

On to `CCN(CC)CCN1C(=O)c2oc3ccc(Cl)cc3c(=O)c2C1c1ccc(SC)cc1` (stereo not given), for which the Inhibition in assay [1] is reported as 98%; in assay [2], 6%; in assay [3], 0%.

Turning to `CC1(C)NC(=N)N=C(NOCC=Cc2ccccc2)N1`, the Inhibition in assay [1] is 98%; in assay [2] it was 2%; in assay [3], 35%.

Take `Cc1cccc2nc(-c3ccc(-c4cccc(CNCC5CCCO5)c4)cc3)[nH]c12.O=C(O)C(F)(F)F` (stereo not given): the Inhibition was determined as 100% in assay [1], 50% in assay [2] and 18% in assay [3].

For the molecule `COc1cc(NC(=O)/C=C/c2ccccc2OC(F)(F)F)cc(OCCN2CCC(O)(c3ccccc3)CC2)c1.O=C(O)C(=O)O`, the Inhibition stood at 100% in assay [1], 50% in assay [2] and 61% in assay [3].

On to `N#CCOc1c(C2CCN(CCCCNC(=O)c3ccc(-c4ccc(C(F)(F)F)cc4)cc3)CC2)ccc2c1CCCC2`, for which the values for the Inhibition in assay [1], in assay [2] and in assay [3] were 97%, 48% and 59%, respectively.

For the molecule `CC(C)(C)NCCN(Cc1ccc(-c2ccc(C(F)(F)F)cc2)cc1)C(=O)Cn1c(CCc2cccc(F)c2F)nc(=O)c2c1CCC2.O=C(O)C(O)C(O)C(=O)O`, the values for the Inhibition in assay [1], in assay [2] and in assay [3] were 95%, 48% and 6%, respectively.

For `Cc1cccc2nc(-c3cccc(-c4cccc(CNCc5cnn(-c6ccccc6)n5)c4)c3)[nH]c12.O=C(O)C(F)(F)F`, the Inhibition is 99% in assay [1], 38% in assay [2] and 12% in assay [3].

For the molecule `CN1CCC(N(Cc2ccc(-c3cnc(NCc4ccccc4)nc3)cc2)S(=O)(=O)c2ccccc2)CC1.O=C(O)C(F)(F)F`, the Inhibition in assay [1] amounted to 100%; in assay [2] it was 10%; in assay [3], 48%.

Regarding `CC1(C)N=C(N)N=C(N)N1c1ccc(Oc2ccc(Cl)cc2)c(Cl)c1`, the Inhibition is recorded as 97% in assay [1], 20% in assay [2] and 13% in assay [3].

In the case of `Cc1cccc2nc(-c3cccc(-c4ccc(NC(=O)c5ccc(=O)[nH]n5)cc4)c3)[nH]c12`, the Inhibition came to 100% in assay [1], 27% in assay [2] and 18% in assay [3].

In the case of `Cl.c1ccc2c(NCCCCCCNc3ccnc4ccccc34)ccnc2c1`, the results for the Inhibition in assay [1], in assay [2] and in assay [3] were 100%, 12% and 43%, respectively.

As for `O=C(Nc1ccc2c(c1)CCNCC2)Nc1ccc2ccccc2c1.O=C(O)C(F)(F)F`, the Inhibition in assay [1] is recorded as 84%; in assay [2] it was 23%; in assay [3], 0%.

Consider `COc1ccc2nc(-c3cccc(C)n3)nc(Nc3ccncc3)c2c1`, for which the results for the Inhibition in assay [1], in assay [2] and in assay [3] were 100%, 42% and 0%, respectively.

Take `Cc1ccc2nc(N(CCCn3ccnc3)C(=O)C=Cc3cccs3)sc2c1.Cl`: the values for the Inhibition in assay [1], in assay [2] and in assay [3] were 100%, 57% and 22%, respectively.

On to `Cc1ccc(-n2c(=O)c3c(n4c(SC(C)C)nnc24)-c2ccccc2CC32CCCCC2)cc1`, for which the Inhibition was determined as 95% in assay [1], 88% in assay [2] and 8% in assay [3].

Turning to `COc1ccc(NC(=O)c2ccc(OCCCCCCCOc3ccc(C(=O)Nc4ccc(OC)c(N5CCN(C)CC5)c4)cc3)cc2)cc1N1CCN(C)CC1.O=C(O)C(=O)O`, the Inhibition in assay [1] was 96%; in assay [2] it was 91%; in assay [3], 98%.

For the molecule `O=C(Nc1cccnc1)c1cc(-c2cccnc2)nc2ccc(Cl)cc12`, the Inhibition in assay [1] is 97%; in assay [2], 50%; in assay [3] it was 45%.

`Cc1ccc(C2CCN(CCCCNC(=O)c3ccc(NC(=O)c4ccc(Cl)cc4)cc3)CC2)c(OCC(F)(F)F)c1`: the results for the Inhibition in assay [1], in assay [2] and in assay [3] were 99%, 84% and 32%, respectively.

For `COc1ccc2ncc(F)c(CCN3CCC4(CC3)COC(c3cc5c(cn3)OCCO5)=N4)c2n1.O=C(O)C(=O)O`, the Inhibition in assay [1] is on record as 89%; in assay [2], 83%; in assay [3] it was 79%.

On to `Cc1ccccc1N1CCN(c2ncc(C(=O)NC3CC3)cc2Cl)CC1.O=C(O)C(F)(F)F`, for which the Inhibition is 91% in assay [1], 96% in assay [2] and 23% in assay [3].

On to `Fc1ccc(NC(S)=NN=Cc2ccccn2)cc1`, for which the Inhibition in assay [1] stood at 95%; in assay [2] it was 67%; in assay [3], 56%.

On to `Cc1cccc(CNc2nc(C)cc(N[C@@H](Cc3ccccc3)C(=O)NC3CCCC3)n2)c1.O=C(O)C(F)(F)F`, for which the Inhibition in assay [1] is recorded as 100%; in assay [2] it was 97%; in assay [3] it was 51%.

`FC(F)(F)c1ccc2[nH]c(-c3ccc(-c4ccc(CNCCN5CCNCC5)cc4)s3)nc2c1.O=C(O)C(F)(F)F`: the Inhibition in assay [1] was 94%; in assay [2] it was 79%; in assay [3], 17%.

As for `Cc1c(C)c2c(c(C)c1O)CC[C@](C)(C(=O)N1CCC(CCN3CCC(c4c[nH]c5ccccc45)CC3)CC1)O2`, the Inhibition came to 99% in assay [1], 74% in assay [2] and 31% in assay [3].

For the molecule `O=C(O)C(F)(F)F.Oc1ccc(CCNc2nc(NCCCOc3cccc(-c4ccccc4)c3)nc(N3CCNCC3)n2)cc1`, the Inhibition is on record as 89% in assay [1], 14% in assay [2] and 40% in assay [3].

Broadly, the Inhibition is the percentage by which the read-out fell short of the control. Low values mean a weak effect, high ones a strong effect.

These data come from ChEMBL document CHEMBL1157539, “Thousands of chemical starting points for antimalarial lead identification” (Nature, 2010).
